Bioassay records as filed in PubChem.
MITF TRPM1 HTS: increases MITF-driven TRPM1 promoter luciferase signal; SK-MEL-5 TRPM1-promoter luciferase, 24 h; % of positive control, neutral wells = 0; activation, % at 12.5 µM; 0.75% of 300,000 active; AID 588334;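 active = mean activation of at least 80% with every replicate also reaching 80%; inconclusive = mean reaches 80% but some replicate falls short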;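 also: 0% = neutral control wells and 100% = parthenolide positive control wells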
N-glyco inh: N-linked glycosylation inhibition; 0.23% of 360,000 active; reporter increase, % at 12.5 µM; D54 ERlucT glycosylation luciferase reporter, 24 h; percent of 100 nM tunicamycin response;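 active = mean luciferase reporter signal, scaled so untreated is 0 and the glycosylation-blocking control 100, at or above a set limit in every replicate; inconclusive = mean reaches the limit but not every replicate does; inactive = mean below the limit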;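 also: luciferase carries N-glycosylation sites so blocking glycosylation raises the light; 0% = median of neutral control wells and 100% = median of 100 nM tunicamycin wells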
Vif inh: blocks HIV Vif function; HEK293T cells, Vif self-association by quenched fluorescence, imaging, 24 h; inhibition, % at 7.49 µM; 0.35% of 340,000 active; AID 602346; in the data active = inhibition above about 50%, passing the limit was not always enough; inconclusive = no clear call, values can overlap the other calls; inactive = below about 31%
esBAF inh: SWI/SNF esBAF complex inhibition; reporter increase, % at 12.5 µM; AID 602393; mouse ES cells, Bmi1-luciferase knock-in reporter, 24 h; 100% = twice the neutral-well signal; 2% of 350,000 active; in the data active = activation above about 40%; inconclusive = no clear call, values can overlap the other calls;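 also: 0% = median of the plate's neutral control wells and 100% = double that signal; a rise in the Bmi1 reporter signal indicates esBAF inhibition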
Wnt bcat act: activators of Wnt/beta-catenin signaling; Wnt/beta-catenin reporter cell assay, activator, plate reader; activation, % at 9.35 µM; AID 743398; 1.2% of 300,000 active; in the data active = activation above about 30%, passing the limit was not always enough; inconclusive = no clear call, values can overlap the other calls;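 also: 0% = neutral control wells and 100% = positive control wells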
PvdQ acylase: P. aeruginosa PvdQ acylase inhibition; 0.063% of 340,000 active; inhibition, % at 10 µM; purified PvdQ acylase, fluorescence plate reader; in the data active = inhibition above about 30%, passing the limit was not always enough; inconclusive = no clear call, values can overlap the other calls;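 also: 0% = vehicle neutral wells and 100% = reference inhibitor wells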
* hit, by the source's call. Shown are actives, neighbours in structure and some others; about 2.9% of the full set was active somewhere.

Results for O=C(Nc1ccc2nsnc2c1)N1CCCCC1 ?
MITF TRPM1 HTS: 18.9; N-glyco inh: -1.9; Vif inh: 3.0; esBAF inh: 19.0; Wnt bcat act: 9.8; PvdQ acylase: -4.2

What do the screens show for `Cc1ccc(S(=O)(=O)Nc2ccc3c(c2)C(=O)N([C@@H](C)CO)C[C@@H](C)[C@@H](CN(C)C(=O)NC(C)C)OCCCC[C@@H](C)O3)cc1`?
esBAF inh: 7.2

How did O=C1C(=Cc2ccncc2)CCCc2ccccc21 do in these assays?
N-glyco inh: -2.9; Vif inh: -24.6; esBAF inh: -0.3; Wnt bcat act: 1.6

Results for C[C@H]1CN([C@@H](C)CO)C(=O)c2ccccc2-c2ccccc2CO[C@H]1CN(C)Cc1cccc(O)c1 ?
esBAF inh: -2.0

What do the screens show for `COc1ccc(NC(=O)c2cc(S(=O)(=O)N(C)C)ccc2N2CCCC2)cc1Cl`?
MITF TRPM1 HTS: 0.9; N-glyco inh: 36.5*; Vif inh: 3.0; Wnt bcat act: -2.0; PvdQ acylase: -2.2

How did Cc1c(C(=O)Nc2nc3ccccc3[nH]2)oc2ccccc12 do in these assays?
MITF TRPM1 HTS: 18.3; N-glyco inh: -4.2; Wnt bcat act: 19.7; PvdQ acylase: -16.3

How did NC(=O)c1c(NC(=O)c2ccccc2)sc2c1CCC2 do in these assays?
MITF TRPM1 HTS: 24.5; N-glyco inh: -1.5; Vif inh: -5.5; esBAF inh: inconclusive; Wnt bcat act: 65.0*; PvdQ acylase: -6.2

How did CC(=O)Nc1ccc(SCc2ncc(-c3ccccc3)o2)cc1 do in these assays?
MITF TRPM1 HTS: 75.9; N-glyco inh: -4.8; Vif inh: -3.2; esBAF inh: 55.2*; Wnt bcat act: 9.0; PvdQ acylase: -5.0

What do the screens show for `Cc1noc(C)c1NC(=O)N[C@H]1CC[C@@H](CC(=O)N2CCN(C)CC2)O[C@@H]1CO`?
esBAF inh: -0.5

How did O=C(NCc1nnc(SCC(=O)N2CCCc3ccccc32)o1)c1ccco1 do in these assays?
MITF TRPM1 HTS: -8.0; N-glyco inh: 0.1; Vif inh: -1.2; esBAF inh: 2.5; Wnt bcat act: 46.2*; PvdQ acylase: -10.0

How did Cc1oc(C(=O)O)cc1COc1ccc2c(C)cc(=O)oc2c1 do in these assays?
N-glyco inh: 2.1; Vif inh: -3.6; esBAF inh: -2.0; Wnt bcat act: 1.6; PvdQ acylase: -10.0

How did CCCC(=O)Nc1ccc2c(c1)OC[C@@H](C)N(C(=O)c1cccnc1)C[C@@H](C)[C@H](OC)CN(C)C2=O do in these assays?
esBAF inh: 5.1

Results for O=C(Cc1ccccc1F)Nc1ccc2c(c1)CCC2 ?
MITF TRPM1 HTS: 129.0*; N-glyco inh: -3.1; Vif inh: 25.8; esBAF inh: 71.7*; Wnt bcat act: 16.5; PvdQ acylase: -8.7

How did CSc1ccccc1NC(=O)Nc1ccc(Cl)cc1 do in these assays?
MITF TRPM1 HTS: 35.2; N-glyco inh: -1.7; Vif inh: -14.1; esBAF inh: 49.6*; Wnt bcat act: -4.9; PvdQ acylase: -2.1

Results for COc1cc(Cl)ccc1OCc1cc(C(=O)NCc2cc(C(C)C)no2)no1 ?
MITF TRPM1 HTS: 60.2; N-glyco inh: -2.3; Vif inh: 3.9; esBAF inh: 79.1*; Wnt bcat act: 51.3*; PvdQ acylase: -0.9

What do the screens show for `C[C@@H]1CN([C@H](C)CO)C(=O)c2cc(NC(=O)Cc3cn(C)c4ccccc34)ccc2O[C@@H]1CN(C)Cc1ccncc1`?
esBAF inh: 1.6

What do the screens show for `O=C(NC12CC3CC(CC(C3)C1)C2)c1ccc(-c2ccccc2Cl)o1`?
MITF TRPM1 HTS: 21.1; N-glyco inh: -13.2; Vif inh: -10.1; esBAF inh: 44.8*; Wnt bcat act: 3.9; PvdQ acylase: -5.5

How did Cc1nc(-c2ccc3c(c2)OCCO3)cs1 do in these assays?
MITF TRPM1 HTS: 38.6; N-glyco inh: 3.4; Vif inh: -6.9; Wnt bcat act: -4.2; PvdQ acylase: -2.6

Results for C[C@@H]1CN([C@H](C)CO)C(=O)c2cccc(NC(=O)c3cnccn3)c2O[C@@H]1CN(C)S(=O)(=O)c1ccc(F)cc1 ?
esBAF inh: -4.2

What do the screens show for `CC(=O)c1sc(NC(=O)c2ccc3c(c2)OCO3)nc1C`?
MITF TRPM1 HTS: 114.1*; N-glyco inh: -1.2; Vif inh: 3.1; esBAF inh: 23.0; Wnt bcat act: 39.2*; PvdQ acylase: -5.4

What do the screens show for `c1ccc(CSCc2cn3ccsc3n2)cc1`?
MITF TRPM1 HTS: 84.5*; N-glyco inh: 2.0; Vif inh: 0.6; esBAF inh: 59.4*; PvdQ acylase: -6.5

What do the screens show for `CC1(C)Cc2c(cnn2-c2ccc(F)cc2)C(NC(=O)c2ccco2)C1` (stereo not drawn)?
MITF TRPM1 HTS: 15.6; N-glyco inh: 1.1; Vif inh: -4.8; esBAF inh: 19.1; Wnt bcat act: 0.3; PvdQ acylase: -8.6

What do the screens show for `CC(=O)c1c(C)[nH]c(C(=O)Nc2cccc(C)c2C)c1C`?
MITF TRPM1 HTS: 1.1; N-glyco inh: 1.6; Vif inh: 25.2; esBAF inh: 7.2; Wnt bcat act: 0.5; PvdQ acylase: 1.0

How did C=C(C)Cc1c(C)c(C#N)c2nc3ccccc3n2c1NCCCN(C)C do in these assays?
N-glyco inh: 37.6*; Vif inh: 9.3; Wnt bcat act: 1.1

Results for S=C(Nc1ccc2nsnc2c1)N1CCCCCC1 ?
MITF TRPM1 HTS: 93.8*; N-glyco inh: -3.7; Vif inh: -1.9; Wnt bcat act: 9.1; PvdQ acylase: 5.2

What do the screens show for `CC(=O)c1cccc(NC(=O)c2noc3c2CCc2ccccc2-3)c1`?
MITF TRPM1 HTS: inconclusive; N-glyco inh: -4.1; Vif inh: 0.9; esBAF inh: 17.5; Wnt bcat act: 32.9*; PvdQ acylase: -10.1

Results for CO[C@@H]1CC[C@@H]2CCN(C)C(=O)CCCN(C)C(=O)c3cc(C#N)ccc3OC[C@H]1O2 ?
esBAF inh: -1.6

Results for COc1ccc(OC)c(/C=C/c2nc3ccccc3[nH]c2=O)c1 ?
MITF TRPM1 HTS: 1.2; N-glyco inh: 2.4; Vif inh: active; esBAF inh: 9.0; Wnt bcat act: -0.1; PvdQ acylase: 2.7

What do the screens show for `COc1ccc(C)cc1NC(=O)c1ccc2c(c1)OCO2`?
MITF TRPM1 HTS: 0.1; N-glyco inh: -0.1; Vif inh: -13.3; esBAF inh: 10.8; PvdQ acylase: -2.3

What do the screens show for `O=C(NC1CCCC1)c1cc(Cl)ccc1[N+](=O)[O-]`?
MITF TRPM1 HTS: 13.0; N-glyco inh: 0.8; Vif inh: -7.8; esBAF inh: 4.8; Wnt bcat act: -2.5; PvdQ acylase: 94.1*

What do the screens show for `Cc1ccccc1-c1nc2ccccc2[nH]1`?
MITF TRPM1 HTS: 56.6; N-glyco inh: 1.0; esBAF inh: 57.7*; PvdQ acylase: 15.7

How did CC(C)c1ccc2c(c1)C(c1ccc(N3CCOCC3)cc1)=NNC(c1cccs1)=N2 do in these assays?
N-glyco inh: -2.7; Vif inh: -0.3; esBAF inh: 65.2*; Wnt bcat act: 12.1; PvdQ acylase: -11.1
